Data taken from PubChem BioAssay (NCI).
Where “and” joins values, the source holds several entries; their conditions need not be identical. Equal entries are not always repeated. About 79,000 compounds went through this panel and 15% of them were active in at least one assay; those are over-represented in the sample as a whole. Where a structure was tested more than once in an assay, its records may differ in their call. Calls of active or inactive are those of the source. Rule as the data show it: active = growth inhibition above about 70%; inactive = the rest.

Tests used:
[1] = NCI Yeast Anticancer Drug Screen. Data for the rad52 strain (AID 147);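 also: 0% = growth of vehicle-treated control cultures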; details: S. cerevisiae rad52 mutant growth inhibition, stronger effect = higher value
Method in brief: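 Vehicle-treated cultures served as the reference for growth inhibition of compound-exposed yeast bearing a DNA repair mutation.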

[2] = NCI Yeast Anticancer Drug Screen. Data for the wt1 strain (AID 149);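 also: 0% = growth of vehicle-treated wt1 cultures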; details: S. cerevisiae wt1 strain (SPY 50644) growth inhibition, stronger effect = higher value
Method in brief: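 wt1 yeast, compound-treated; % growth inhibition vs vehicle control.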

[3] = NCI Yeast Anticancer Drug Screen. Data for the rad50EPP+ strain (AID 151);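 also: 0% = growth of vehicle-treated control cultures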; details: S. cerevisiae rad50 mutant strain, stronger effect = higher value
Method in brief: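 In this screen, rad50EPP+ yeast were exposed to compounds. Growth inhibition was scored against vehicle-treated controls.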

[4] = NCI Yeast Anticancer Drug Screen. Data for the mgt1 strain (AID 153); details: S. cerevisiae mgt1 mutant growth inhibition, stronger effect = higher value
Method in brief: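 mgt1 strain exposed; growth vs vehicle control recorded as inhibition.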

[5] = NCI Yeast Anticancer Drug Screen. Data for the rad50 strain (AID 155);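 also: 0% = growth of vehicle-only cultures of the same strain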; details: S. cerevisiae rad50 strain growth inhibition, stronger effect = higher value
Method in brief: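 Genetically altered yeast (DNA repair pathway); compound treatment; growth inhibition vs vehicle ctrl.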

[6] = NCI Yeast Anticancer Drug Screen. Data for the mec2-1 strain (AID 157); details: S. cerevisiae mec2-1 strain, stronger effect = higher value
Method in brief: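 Vehicle-treated cultures served as reference for growth inhibition of compound-exposed mec2-1 yeast.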

[7] = NCI Yeast Anticancer Drug Screen. Data for the rad14 strain (AID 159);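 also: 0% = growth of vehicle-treated control cultures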; details: S. cerevisiae rad14 strain growth inhibition, stronger effect = higher value
Method in brief: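 Test compounds were applied to a repair-deficient yeast strain. Its growth was then compared with that of cultures given vehicle alone, and inhibition was expressed relative to those controls.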

[8] = NCI Yeast Anticancer Drug Screen. Data for the sgs1 mgt1 strain (AID 161);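 also: 0% = growth of cultures given vehicle only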; details: S. cerevisiae sgs1 mgt1 strain, stronger effect = higher value
Method in brief: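 Genetically altered yeast, compound exposure, growth inhibition relative to vehicle.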

[9] = NCI Yeast Anticancer Drug Screen. Data for the CLN2oe strain (AID 163);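 also: 0% = growth of vehicle-only control cultures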; details: S. cerevisiae CLN2oe strain, stronger effect = higher value
Method in brief: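 Inhibition relative to vehicle-treated yeast is reported. Cells: strain with genetic alteration in cell-cycle control, grown with compound.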

[10] = NCI Yeast Anticancer Drug Screen. Data for the cln2 rad14 strain (AID 165);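 also: 0% = growth equal to vehicle treated cultures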; details: S. cerevisiae cln2 rad14 strain, stronger effect = higher value
Method in brief: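 Each compound was tested on cln2 rad14 yeast. Inhibition of growth was calculated against vehicle-exposed controls.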

[11] = NCI Yeast Anticancer Drug Screen. Data for the bub3 strain (AID 167); details: S. cerevisiae bub3 mutant strain, stronger effect = higher value
Method in brief: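 Yeast carrying a defined mutation is treated with each compound, and growth is compared with that of vehicle-exposed cells to give inhibition.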

[12] = NCI Yeast Anticancer Drug Screen. Data for the wt2 strain (AID 169);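 also: 0% = growth of vehicle-treated yeast cultures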; details: S. cerevisiae wt2 strain growth inhibition, stronger effect = higher value
Method in brief: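 Inhibition of yeast growth was determined after compound treatment, normalised to controls receiving only vehicle.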

[13] = NCI Yeast Anticancer Drug Screen. Data for the mlh1 strain (AID 171);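 also: 0% = growth of vehicle-treated control cultures of the same strain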; details: S. cerevisiae mlh1 strain growth inhibition, stronger effect = higher value
Method in brief: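 Vehicle-normalised growth inhibition of a repair- or checkpoint-altered yeast strain following compound treatment.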

[14] = NCI Yeast Anticancer Drug Screen. Data for the mlh1 rad18 strain (AID 175); details: S. cerevisiae mlh1 rad18 strain growth inhibition, stronger effect = higher value
Method in brief: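 Vehicle-treated cultures served as the reference for growth inhibition in a yeast strain carrying DNA damage repair alterations exposed to each compound.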

[15] = NCI Yeast Anticancer Drug Screen. Data for the rad18 strain (AID 177); details: S. cerevisiae rad18 mutant growth inhibition, stronger effect = higher value
Method in brief: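 Test articles were incubated with altered yeast defective in DNA damage repair. Results are given as inhibition of growth versus vehicle.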

[16] = at 5.0 µM (retest, dose inferred, filed as 0.5)
[17] = at 50.0 µM (retest, dose inferred, filed as 5.0)

Measured: growth inhibition

Cc1ccc(Sc2ccccc2N)cc1
active: [1]; at 100.0 µM 98% | [2]; at 100.0 µM 99% | [3]; at 100.0 µM 93% | [4]; at 100.0 µM 98% | [5]; at 50.0 µM 90.5% | [5]; at 100.0 µM 98% | [6]; at 50.0 µM 92.3% | [6]; at 100.0 µM 98% | [7]; at 100.0 µM 99% | [8]; [17] 91% and 73% | [8]; at 50.0 µM 93.2% | [9]; at 100.0 µM 98% | [10]; at 50.0 µM 91.7% | [11]; [17] 94% and 81% | [11]; at 50.0 µM 92% | [11]; at 100.0 µM 98% | [12]; at 100.0 µM 98% | [13]; at 100.0 µM 98% | [14]; [17] 90% and 73% | [14]; at 50.0 µM 90.5% and 91% | [15]; at 100.0 µM 98%
inactive: [1]; at 1.2 µM 9% | [1]; at 3.7 µM -3% | [1]; at 11.0 µM -13% | [1]; at 33.0 µM 45% | [2]; at 1.2 µM 16% | [2]; at 3.7 µM 6% | [2]; at 11.0 µM -7% | [2]; at 33.0 µM 42% | [3]; at 1.2 µM 8% | [3]; at 3.7 µM -1% | [3]; at 11.0 µM 16% | [3]; at 33.0 µM 64% | [4]; at 1.2 µM 0% | [4]; at 3.7 µM -17% | [4]; at 11.0 µM -21% | [4]; at 33.0 µM 38% | [5]; at 1.2 µM 0% | [5]; at 3.7 µM -3% | [5]; [16] 31% and 32% | [5]; at 11.0 µM -12% | [5]; at 33.0 µM 17% | [6]; at 1.2 µM -30% | [6]; at 3.7 µM -18% | [6]; [16] 50% and 23% | [6]; at 11.0 µM -32% | [6]; at 33.0 µM 25% | [7]; at 1.2 µM -4% | [7]; at 3.7 µM -18% | [7]; at 11.0 µM -10% | [7]; at 33.0 µM 32% | [8]; [16] -5% and 43% | [9]; at 1.2 µM 22% | [9]; at 3.7 µM 12% | [9]; at 11.0 µM -3% | [9]; at 33.0 µM 46% | [10]; [16] 42% and 29% | [11]; at 1.2 µM -6% | [11]; at 3.7 µM -2% | [11]; [16] 34% and 40% | [11]; at 11.0 µM -10% | [11]; at 33.0 µM 24% | [12]; at 1.2 µM -16% | [12]; at 3.7 µM -2% | [12]; at 11.0 µM -17% | [12]; at 33.0 µM 35% | [13]; at 1.2 µM 5% | [13]; at 3.7 µM -6% | [13]; at 11.0 µM 14% | [13]; at 33.0 µM 57% | [14]; [16] 32% and 37% | [15]; at 1.2 µM -16% | [15]; at 3.7 µM -13% | [15]; at 11.0 µM -21% | [15]; at 33.0 µM 12%
95% (active) and 62% (inactive): [5]; [17]
94% (active) and 67% (inactive): [10]; [17]
95% (active) and 64% (inactive): [6]; [17]
